# The supplement of paper PMC10981050
# Values joined by “and” are separate entries in the source; they are usually repeats but may differ in a detail not shown here. Equal values may be shown once. Where a name gives a salt, the structure may show the parent alone.
# Experiments:
# Test in all cases: cell viability relative to vehicle control; higher = less cytotoxic
# Details in all cases: 10 µM
# [1] = tested on: K562
# Method in brief: (§1)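 Screening covered the Selleck bioactive, kinase and epigenetic probe libraries, less identity-inconsistent compounds, on CRISPR-edited mutant clones and isogenic wild-type clones of four leukaemia lines. Cells, at 2000 per well in 50 µL medium, received a single 10 µM acoustically dispensed dose. After 48 h the supernatant was removed and CellTiter-Glo luminescence was read. Viability was analysed in Genedata Screener as percent of the on-plate vehicle control.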
# [2] = tested on: MARIMO
# Method in brief: as §1
# [3] = tested on: MOLM14
# Method in brief: as §1
# [4] = tested on: OCI-AML2
# Method in brief: as §1
SMILES,cell viability ([1]; SRSF2 genotype: SRSF2 P95H/wt),cell viability ([1]; SRSF2 genotype: SRSF2 wt/wt) [%],cell viability ([2]; SRSF2 genotype: SRSF2 P95H/wt) [%],cell viability ([2]; SRSF2 genotype: SRSF2 wt/wt) [%],cell viability ([3]; SRSF2 genotype: SRSF2 P95H/wt) [%],cell viability ([3]; SRSF2 genotype: SRSF2 wt/wt) [%],cell viability ([4]; SRSF2 genotype: P95H/wt) [%],cell viability ([4]; SRSF2 genotype: wt/wt) [%]
CN(CC(=O)N(Cc1ccc(C2CCCCC2)cc1)c1ccc(C(=O)NO)cc1)S(=O)(=O)c1c(F)c(F)c(F)c(F)c1F,0.47% and 0.41%,0.42,0.5,0.67,0.26,0.33,0.18,0.24
CCC(=O)O[C@@H]1CC(=O)O[C@H](C)C/C=C/C=C/[C@H](O)[C@H](C)C[C@H](CC=O)[C@H](O[C@@H]2O[C@H](C)[C@@H](O[C@H]3C[C@@](C)(O)[C@@H](OC(=O)CC)[C@H](C)O3)[C@H](N(C)C)[C@H]2O)[C@H]1OC [Midecamycin],84.3% and 87.1%,89.5,89.3,102,93.3,93.7,96.2,97.4
C[C@]1(O)C[C@@H](O)[C@]2(O)C=CO[C@@H](O[C@H]3O[C@H](CO)[C@@H](O)[C@H](O)[C@H]3O)[C@@H]21 [Harpagide],105% and 99.4%,101,106,98.7,106,103,97.6,103
COC(=O)[C@H](O)[C@@H](NC(=O)c1ccccc1)c1ccccc1,108% and 104%,107,108,103,98.1,106,104,110
CC(C)(C)C(=O)Oc1ccc(S(=O)(=O)Nc2ccccc2C(=O)NCC(=O)O)cc1 [Sivelestat sodium tetrahydrate],101% and 94.9%,102,96.7,102,106,100,96.5,99.2
COc1ccc2cc1Oc1ccc(cc1)C[C@H]1c3cc(c(OC)cc3CCN1C)Oc1c(O)c(OC)cc3c1[C@H](C2)N(C)CC3 [Fangchinoline],5.78% and 5.22%,5.07,12.1,1.57,0.48,0.53,0.4,0.56
C=C(C(=O)O)C1CCC(C)C2CCC(C)=CC12 (stereo not given) [Artemisic acid],114% and 110%,113,108,90.8,104,108,99.1,103
Oc1cccc(O)c1O [Pyrogallol],96.9% and 103%,102,108,104,102,104,102,112
CNC(=C[N+](=O)[O-])NCCSCc1ccc(CN(C)C)o1 [Ranitidine Hydrochloride],108% and 98.4%,102,99.9,106,103,103,91,105
COc1ccc(-c2cnc3c(-c4cccc5ncccc45)cnn3c2)cc1,98.9% and 100%,92.7,104,112,93,108,90.4,91.5
"O=C1CCc2ccc(O)cc2N1 [7-Hydroxy-3,4-dihydrocarbostyril]",110% and 104%,102,105,112,107,103,101,107
CCCCCOc1ccc(-c2ccc(-c3ccc(C(=O)N[C@H]4C[C@@H](O)[C@@H](O)NC(=O)[C@@H]5[C@@H](O)[C@@H](C)CN5C(=O)[C@H]([C@@H](C)O)NC(=O)[C@H]([C@H](O)[C@@H](O)c5ccc(O)cc5)NC(=O)[C@@H]5C[C@@H](O)CN5C(=O)[C@H]([C@@H](C)O)NC4=O)cc3)cc2)cc1,77.8% and 78.3%,80.5,95.7,94.3,82.7,84.5,77.5,82.8
C[C@H]1C[C@H]2[C@@H]3CCC4=CC(=O)C=C[C@]4(C)[C@H]3C(=O)C[C@]2(C)[C@@]1(O)C(=O)CO [Betapar (Meprednisone)],98.4% and 97.3%,93,101,106,105,105,89,104
C[S+]([O-])c1ccc(-c2nc(-c3ccc(F)cc3)c(-c3ccncc3)[nH]2)cc1 (stereo not given),96.3% and 94.8%,88.4,110,113,109,99.9,109,102
CCCS(=O)(=O)Nc1ccc(F)c(C(=O)c2c[nH]c3ncc(Cl)cc23)c1F,87.6% and 92.7%,94.9,72.2,88.4,81.4,88.1,99.2,105
CC(C)(CO)n1cc(C(=O)c2cncc(NC(=O)Cc3ccc(Cl)cn3)c2)c2cnc(N)nc21,104%,111,115,109,64.3,76.5,107,93.4
Nc1nc(-c2ccco2)c2cnn(Cc3ccccc3F)c2n1 [A2AR antagonist 1],76% and 77.7%,72.9,73.4,70.2,88.9,98.6,91.6,88.5
O=C(NNc1nc2cc(F)ccc2n2cccc12)c1cnccn1,24.8% and 29.5%,12.5,12.6,15.3,4.38,1.25,12.4,10.5
Cc1cnc(Nc2ccc(N3CCN(C)CC3)cc2)nc1Nc1cccc(S(=O)(=O)NC(C)(C)C)c1,0.99% and 2.2%,2.6,17.1,16.1,0.12,0.18,0.19,2.96
CCOC(=O)[C@H](CCc1ccccc1)N[C@@H](C)C(=O)N1Cc2cc(OC)c(OC)cc2C[C@H]1C(=O)O [Moexipril HCl],93.9% and 103%,104,110,105,106,109,104,95.9

SMILES,cell viability ([1]; SRSF2 genotype: SRSF2 P95H/wt),cell viability ([1]; SRSF2 genotype: SRSF2 wt/wt) [%],cell viability ([2]; SRSF2 genotype: SRSF2 P95H/wt) [%],cell viability ([2]; SRSF2 genotype: SRSF2 wt/wt) [%],cell viability ([3]; SRSF2 genotype: SRSF2 P95H/wt) [%],cell viability ([3]; SRSF2 genotype: SRSF2 wt/wt) [%],cell viability ([4]; SRSF2 genotype: P95H/wt) [%],cell viability ([4]; SRSF2 genotype: wt/wt) [%]
CC(=O)CCc1ccc(OC(C)=O)cc1 [Pherocon (4-(4-Acetoxyphenyl)-2-butanone)],111% and 109%,119,103,107,109,108,119,116
CC(=O)O[C@H]1C[C@@H]2CC[C@@H]3[C@H](CC[C@@]4(C)[C@H]3C[C@H]([N+]3(C)CCCCC3)[C@@H]4OC(C)=O)[C@@]2(C)C[C@@H]1N1CCCCC1 [Vecuronium Bromide],101% and 109%,109,105,103,99.8,101,111,109
OC(c1cc(-c2ccc(Cl)cc2)nc2ccccc12)C1CCCCN1 (stereo not given) [Vacquinol-1],0.22% and 0.74%,0.11,0.1,0.17,0.03,0.14,0.05,0.39
O=C(Nc1ccc2c(O)cc(S(=O)(=O)O)cc2c1)Nc1ccc2c(O)cc(S(=O)(=O)O)cc2c1,103% and 108%,99.1,110,101,101,104,112,111
CC(=O)c1cc([N+](=O)[O-])c(Sc2ccc(F)cc2F)s1,69% and 79.6%,71,57.1,54.2,13.7,12.3,76.6,35.3
C[C@@H]1CCO[C@H]2Cn3cc(C(=O)NCc4ccc(F)cc4F)c(=O)c(O)c3C(=O)N12,84.5% and 87%,77.5,84.3,98.4,94.1,94,92,98.5
CCN1CCN(C(=O)N[C@@H](C(=O)N[C@@H]2C(=O)N3C(C(=O)O)=C(CSc4nnnn4C)CS[C@H]23)c2ccc(O)cc2)C(=O)C1=O [Cefoperazone (Cefobid)],100% and 97.5%,91.7,104,101,98.1,97.3,100,104
COc1ccccc1Oc1c(NS(=O)(=O)c2ccc(C(C)(C)C)cc2)nc(-c2ncccn2)nc1OCCO [Bosentan Hydrate],99.5% and 99.8%,98.6,97.3,104,97.1,105,112,95.2
C[C@@H](Nc1cc(F)cc(F)c1)c1cc(C(=O)N(C)C)cc2c(=O)cc(N3CCOCC3)oc12,87% and 91.9%,85.5,52,47.3,42.3,51.1,25.5,37.4
CC(C)(C)c1nc(-c2ccc(NC(=O)Nc3cccc(C(F)(F)F)c3)c3ccccc23)c2c(N)nccn12 [kira6],10.9% and 7.91%,12.4,28.8,28.4,1.58,3.37,8.47,16.5
O=C(O)C=Cc1cccc(O)c1 [3-Hydroxycinnamic acid],106% and 93.7%,97.5,86.6,97.3,87.9,93.2,91.4,94.3
CC(C)=CCOc1ccc(/C=C/C(=O)c2ccc(OCC=C(C)C)cc2OCC(=O)O)cc1 [Sofalcone],100% and 101%,107,105,101,84.9,94.5,106,118
C[C@H](CCC(=O)O)[C@H]1CC[C@H]2[C@@H]3[C@@H](O)C[C@@H]4C[C@H](O)CC[C@]4(C)[C@H]3CC[C@]12C [Ursodiol (Actigal Urso)],95.3% and 97.4%,96.6,103,98.9,99.4,100,98.1,99.7
COc1cc(C(C)=O)ccc1O [Apocynin (Acetovanillone)],103% and 104%,105,91.6,110,104,103,93,93.7
CC(C)=CCC[C@](C)(O[C@@H]1O[C@H](CO[C@@H]2OC[C@@H](O)[C@H](O)[C@H]2O)[C@@H](O)[C@H](O)[C@H]1O)[C@H]1CC[C@]2(C)[C@@H]1[C@H](O)C[C@@H]1[C@@]3(C)CC[C@H](O[C@@H]4O[C@H](CO)[C@@H](O)[C@H](O)[C@H]4O[C@@H]4O[C@H](CO)[C@@H](O)[C@H](O)[C@H]4O)C(C)(C)[C@@H]3CC[C@]12C [Ginsenoside Rb3],101% and 96.7%,108,103,103,109,102,101,101
CC(C)(C)[N+]([O-])=Cc1ccc(S(=O)(=O)O)cc1S(=O)(=O)O [NXY-059 (Disufenton sodium)],111% and 102%,109,109,110,104,108,102,104
COc1cccc2c1C(=O)c1c(O)c3c(c(O)c1C2=O)CC(O)(C(=O)CO)CC3OC1CC(N)C(O)C(C)O1 (stereo not given) [Doxorubicin (Adriamycin) HCl],4.96% and 11.8%,6.38,5.57,2.71,1,0.45,2.05,12.5
O=c1c2ccccc2oc2ccccc12 [Xanthone (Genicide)],102% and 103%,94.9,96.5,102,105,108,93.1,96.4
COc1cc2c(cc1Cc1cccc(Cl)c1F)c(=O)c(C(=O)O)cn2[C@H](CO)C(C)C [Elvitegravir (GS-9137)],52% and 50.4%,45.1,40.2,39.1,57.3,35,12.9,15.9
CCCCCCCC(=O)CCc1ccc(O)c(OC)c1 [6-Paradol],93.9% and 99.3%,104,93.3,99.7,94.3,104,94.1,91.6
